Experimental data from PubChem BioAssay AID1159580 (chemical genetic matrix, 2015).
In all, about 5,500 compounds went through this assay and about 2,000 (36%) were called active. Roughly 18% stayed inconclusive and do not appear here. Cut-off read from the data, not from the text of the source: active = normalized growth mostly below about 0.91 (no sharp cut-off); inconclusive = no clear call, values can overlap the other calls; inactive = mostly above about 0.92. This is one part of the list.

Experiment: chemical genetic growth profiling, strain panel (AID 1159580);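 note: tested at 20 µM; growth read once vehicle control cultures reached saturation at 30 °C; 1 = growth at the plate median or of vehicle wells; lower values mean less growth of the strain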
Conditions: growth OD

Measured: normalized growth

COc1cc(S(C)=O)ccc1-c1nc2ncccc2[nH]1 (centres undefined)
inactive: S. cerevisiae deletion strains, locus YJR043C, strain POL32, active compounds read low 1 | S. cerevisiae deletion strains, locus YJR075W, strain HOC1, active compounds read low 0.983 | S. cerevisiae deletion strains, locus YKL009W, strain mrt4, active compounds read low 1 | S. cerevisiae deletion strains, locus YKL068W, active compounds read low 0.991 | S. cerevisiae deletion strains, locus YKL085W, strain MDH1 (second series), active compounds read low 1 | S. cerevisiae deletion strains, locus YKL085W, strain MDH1, active compounds read low 1 | S. cerevisiae deletion strains, locus YKL160W, strain elf1, active compounds read low 0.947 | S. cerevisiae deletion strains, locus YKL190W, strain CNB1, active compounds read low 0.991 | S. cerevisiae deletion strains, locus YKR001C, strain vps1, active compounds read low 0.986 | S. cerevisiae deletion strains, locus YKR026C, strain gcn3, active compounds read low 0.98 | S. cerevisiae deletion strains, locus YKR091W, strain srl3, active compounds read low 0.959 | S. cerevisiae deletion strains, locus YLL001W, strain dnm1, active compounds read low 0.919 | S. cerevisiae deletion strains, locus YLL026W, active compounds read low 0.962 | S. cerevisiae deletion strains, locus YLL041C, strain sdh2, active compounds read low 0.97 | S. cerevisiae deletion strains, locus YLR027C, strain aat2, active compounds read low 0.98 | S. cerevisiae deletion strains, locus YLR039C, strain RIC1, active compounds read low 1.03 | S. cerevisiae deletion strains, locus YLR058C, strain SHM2, active compounds read low 0.993 | S. cerevisiae deletion strains, locus YLR102C, strain apc9, active compounds read low 0.999 | S. cerevisiae deletion strains, locus YLR221C, strain rsa3, active compounds read low 1.01 | S. cerevisiae deletion strains, locus YLR258W, strain gsy2, active compounds read low 0.93 | S. cerevisiae deletion strains, locus YLR262C, strain YPT6 (second series), active compounds read low 0.987 | S. cerevisiae deletion strains, locus YLR262C, strain YPT6, active compounds read low 0.994 | S. cerevisiae deletion strains, locus YLR268W, strain sec22, active compounds read low 0.999 | S. cerevisiae deletion strains, locus YLR320W, strain mms22, active compounds read low 0.995 | S. cerevisiae deletion strains, locus YLR330W, strain CHS5, active compounds read low 0.988 | S. cerevisiae deletion strains, locus YLR342W, strain FKS1 (second series), active compounds read low 1 | S. cerevisiae deletion strains, locus YLR342W, strain FKS1, active compounds read low 0.969 | S. cerevisiae deletion strains, locus YLR357W, strain rsc2, active compounds read low 0.915 | S. cerevisiae deletion strains, locus YLR370C, strain arc18, active compounds read low 0.974 | S. cerevisiae deletion strains, locus YLR371W, strain rom2, active compounds read low 0.991 | S. cerevisiae deletion strains, locus YLR384C, strain iki3, active compounds read low 0.961 | S. cerevisiae deletion strains, locus YLR418C, strain cdc73, active compounds read low 1.04 | S. cerevisiae deletion strains, locus YML016C, strain PPZ1, active compounds read low 1 | S. cerevisiae deletion strains, locus YML032C, strain rad52, active compounds read low 0.989 | S. cerevisiae deletion strains, locus YML120C, strain ndi1, active compounds read low 0.971 | S. cerevisiae deletion strains, locus YML124C, strain tub3, active compounds read low 0.993 | S. cerevisiae deletion strains, locus YMR058W, strain fet3, active compounds read low 0.982 | S. cerevisiae deletion strains, locus YMR078C, strain ctf18, active compounds read low 0.989 | S. cerevisiae deletion strains, locus YMR125W, strain sto1, active compounds read low 0.927 | S. cerevisiae deletion strains, locus YMR129W, active compounds read low 0.979 | S. cerevisiae deletion strains, locus YMR205C, strain PFK2, active compounds read low 0.93 | S. cerevisiae deletion strains, locus YMR223W, strain ubp8, active compounds read low 0.998 | S. cerevisiae deletion strains, locus YMR231W, strain pep5, active compounds read low 0.99 | S. cerevisiae deletion strains, locus YMR263W, strain SAP30, active compounds read low 0.975 | S. cerevisiae deletion strains, locus YMR307W, strain GAS1, active compounds read low 1.03 | S. cerevisiae deletion strains, locus YNL067W, strain RPL9B, active compounds read low 1.01 | S. cerevisiae deletion strains, locus YNL071W, strain lat1, active compounds read low 0.97 | S. cerevisiae deletion strains, locus YNL128W, strain TEP1, active compounds read low 0.997 | S. cerevisiae deletion strains, locus YNL153C, strain GIM3, active compounds read low 0.999 | S. cerevisiae deletion strains, locus YNL209W, strain ssb2, active compounds read low 0.98 | S. cerevisiae deletion strains, locus YNL233W, strain BNI4, active compounds read low 0.995 | S. cerevisiae deletion strains, locus YNL248C, strain rpa49, active compounds read low 0.967 | S. cerevisiae deletion strains, locus YNL250W, strain rad50, active compounds read low 0.991 | S. cerevisiae deletion strains, locus YNL271C, strain bni1, active compounds read low 0.997 | S. cerevisiae deletion strains, locus YNL298W, strain CLA4, active compounds read low 0.971 | S. cerevisiae deletion strains, locus YNL307C, strain MCK1, active compounds read low 1 | S. cerevisiae deletion strains, locus YNL322C, strain KRE1 (second series), active compounds read low 0.938 | S. cerevisiae deletion strains, locus YNL322C, strain KRE1, active compounds read low 0.998 | S. cerevisiae deletion strains, locus YNR049C, strain mso1, active compounds read low 0.966 | S. cerevisiae deletion strains, locus YNR052C, strain pop2, active compounds read low 0.976 | S. cerevisiae deletion strains, locus YOL006C, strain TOP1, active compounds read low 1.04 | S. cerevisiae deletion strains, locus YOL012C, strain htz1 1.02 | S. cerevisiae deletion strains, locus YOL147C, strain pex11, active compounds read low 0.982 | S. cerevisiae deletion strains, locus YOR001W, strain rrp6, active compounds read low 1.01 | S. cerevisiae deletion strains, locus YOR061W, strain CKA2, active compounds read low 1.01 | S. cerevisiae deletion strains, locus YOR069W, strain VPS5, active compounds read low 1 | S. cerevisiae deletion strains, locus YOR070C, strain gyp1, active compounds read low 0.993 | S. cerevisiae deletion strains, locus YOR080W, strain dia2, active compounds read low 0.982 | S. cerevisiae deletion strains, locus YOR083W, strain WHI5, active compounds read low 0.936 | S. cerevisiae deletion strains, locus YOR106W, strain vam3, active compounds read low 0.91 | S. cerevisiae deletion strains, locus YOR136W, strain idh2, active compounds read low 0.986 | S. cerevisiae deletion strains, locus YOR144C, strain elg1, active compounds read low 0.99 | S. cerevisiae deletion strains, locus YOR184W, strain ser1, active compounds read low 0.998 | S. cerevisiae deletion strains, locus YOR265W, strain rbl2, active compounds read low 0.967 | S. cerevisiae deletion strains, locus YOR270C, strain vph1, active compounds read low 0.974 | S. cerevisiae deletion strains, locus YOR290C, strain snf2, active compounds read low 0.951 | S. cerevisiae deletion strains, locus YOR316C, strain cot1, active compounds read low 0.991 | S. cerevisiae deletion strains, locus YPL051W, strain arl3, active compounds read low 0.943 | S. cerevisiae deletion strains, locus YPL055C, strain LGE1, active compounds read low 0.925 | S. cerevisiae deletion strains, locus YPL078C, strain atp4, active compounds read low 0.94 | S. cerevisiae deletion strains, locus YPL106C, strain sse1, active compounds read low 0.947 | S. cerevisiae deletion strains, locus YPL240C, strain hsp82, active compounds read low 0.985 | S. cerevisiae deletion strains, locus YPL241C, strain CIN2, active compounds read low 0.992 | S. cerevisiae deletion strains, locus YPR119W, strain clb2, active compounds read low 0.988 | S. cerevisiae deletion strains, locus YPR141C, strain kar3, active compounds read low 0.999 | S. cerevisiae deletion strains, locus YPR163C, strain tif3, active compounds read low 0.982 | S. cerevisiae deletion strains, locus YPR167C, strain met16, active compounds read low 0.999 | S. cerevisiae deletion strains, strain wtn01, active compounds read low 0.975 | S. cerevisiae strains, strain wild type, active compounds read low 1
